From PubChem BioAssay (NCI)
This is part of a sample that, as a whole, favours compounds with a hit. Of some 79,000 tested, about 15% had one in any assay. The source made the active and inactive calls. Cut-off read from the data, not from the text of the source: active = growth inhibition above about 70%; inactive = the rest. Where a SMILES comes first, the peptide text is derived from it. The star is where a group is joined. X7 = Clc1c(Cl)c(Cl)c(O*)c(Cl)c1Cl; Boc = CC(C)(C)OC(=O)*; OBn = c1ccc(CO*)cc1; Bn = c1ccc(C*)cc1

What was measured:
[1] = NCI Yeast Anticancer Drug Screen. Data for the rad50 strain (AID 155);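 note: 0% = growth of vehicle-only cultures of the same strain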; conditions: S. cerevisiae rad50 strain growth inhibition, active compounds read high
Method in brief: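 Readout: growth inhibition relative to vehicle-treated cultures. Compound exposure was carried out in a genetically defined yeast strain deficient in DNA damage repair.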

[2] = NCI Yeast Anticancer Drug Screen. Data for the mec2-1 strain (AID 157); conditions: S. cerevisiae mec2-1 strain, active compounds read high
Method in brief: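 mec2-1 yeast strain, carrying an alteration in DNA damage repair or cell cycle control, was exposed to compounds; growth inhibition was measured relative to vehicle-treated controls.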

[3] = NCI Yeast Anticancer Drug Screen. Data for the sgs1 mgt1 strain (AID 161);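 note: 0% = growth of cultures given vehicle only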; conditions: S. cerevisiae sgs1 mgt1 strain, active compounds read high
Method in brief: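 This yeast growth screen uses a strain with defined DNA-repair lesions; compound-treated growth is compared with vehicle-treated growth.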

[4] = NCI Yeast Anticancer Drug Screen. Data for the cln2 rad14 strain (AID 165);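 note: 0% = growth equal to vehicle treated cultures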; conditions: S. cerevisiae cln2 rad14 strain, active compounds read high
Method in brief: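 Yeast carrying cln2 and rad14 alterations (cell cycle control and DNA damage repair) were exposed to compounds. Growth inhibition was measured against vehicle-treated controls.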

[5] = NCI Yeast Anticancer Drug Screen. Data for the bub3 strain (AID 167); conditions: S. cerevisiae bub3 mutant strain, active compounds read high
Method in brief: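 Readout: yeast growth inhibition, expressed relative to vehicle-only wells. The test organism is a mutant strain from a panel with lesions in DNA repair or checkpoint genes.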

[6] = NCI Yeast Anticancer Drug Screen. Data for the mlh1 rad18 strain (AID 175); conditions: S. cerevisiae mlh1 rad18 strain growth inhibition, active compounds read high
Method in brief: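 Growth inhibition of the yeast strain was measured after compound exposure and expressed relative to vehicle-treated controls. The strain carries defined defects in DNA damage repair.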

[7] = at 5.0 µM (retest, dose inferred, filed as 0.5)
[8] = at 50.0 µM (retest, dose inferred, filed as 5.0)

Measured: growth inhibition

CC(C)(C)c1ccc(C(C)(C)C)cc1
inactive: [1]; [7] 1% | [1]; [8] 3% | [1]; at 50.0 µM -10.7% | [2]; [7] -5% | [2]; [8] -4% | [2]; at 50.0 µM 6.55% | [3]; [7] 1% | [3]; [8] -9% | [3]; at 50.0 µM -20.4% | [4]; [7] 4% | [4]; [8] -7% | [4]; at 50.0 µM 50.8% | [5]; [7] 5% | [5]; [8] 13% | [5]; at 50.0 µM 3% | [6]; [7] -2% | [6]; [8] 1% | [6]; at 50.0 µM 1.55%

Cc1ccc(S(=O)(=O)NNc2nc(N3CCOCC3)nc(N3CCOCC3)n2)cc1
active: [4]; at 50.0 µM 70.6%
inactive: [1]; [7] 1% | [1]; [8] -4% | [1]; at 50.0 µM 28.1% | [2]; [7] 2% | [2]; [8] 2% | [2]; at 50.0 µM 15.4% | [3]; [7] 10% | [3]; [8] 6% | [3]; at 50.0 µM 63% | [4]; [7] 3% | [4]; [8] -8% | [5]; [7] -1% | [5]; [8] -1% | [5]; at 50.0 µM 17.9% | [6]; [7] 0% | [6]; [8] -4% | [6]; at 50.0 µM 26.3%

Oc1cc(Cc2ccccc2)c(Cc2ccccc2)cc1O
active: [1]; [8] 96% | [1]; at 50.0 µM 89.2% | [2]; [8] 98% | [2]; at 50.0 µM 91% | [3]; [8] 96% | [3]; at 50.0 µM 92.1% | [4]; [8] 97% | [4]; at 50.0 µM 89.8% | [5]; [8] 97% | [5]; at 50.0 µM 91.5% | [6]; [8] 96% | [6]; at 50.0 µM 88.2%
inactive: [1]; [7] -32% | [2]; [7] -26% | [3]; [7] -8% | [4]; [7] -1% | [5]; [7] -23% | [6]; [7] -43%

O=C(O)CN(CC(=O)O)C1CCCCC1N1CC(=O)OC(=O)C1 (configuration not stated)
active: [1]; at 50.0 µM 74.3% | [2]; at 50.0 µM 81.1% | [3]; at 50.0 µM 75% | [5]; at 50.0 µM 80.3% | [6]; at 50.0 µM 76%
inactive: [1]; [7] 35% | [1]; [8] 35% | [2]; [7] 17% | [2]; [8] 17% | [3]; [7] 26% | [3]; [8] 26% | [4]; [7] 3% | [4]; [8] 3% | [4]; at 50.0 µM 64.3% | [5]; [7] -7% | [5]; [8] -7% | [6]; [7] 25% | [6]; [8] 25%

COc1ccc2c(ccc[n+]2CC(=O)c2ccc(-c3ccccc3)cc2)c1
inactive: [1]; [7] -24% | [1]; [8] 5% | [1]; at 50.0 µM 13.1% | [2]; [7] -5% | [2]; [8] -1% | [2]; at 50.0 µM 14.8% | [3]; [7] -20% | [3]; [8] 24% | [3]; at 50.0 µM 2.75% | [4]; [7] -2% | [4]; [8] 5% | [4]; at 50.0 µM -12.8% | [5]; [7] 3% | [5]; [8] 8% | [5]; at 50.0 µM -2.75% | [6]; [7] -3% | [6]; [8] 12% | [6]; at 50.0 µM 40%

CC(C)CC(NC(=O)C(CCC(=O)OCc1ccccc1)NC(=O)OC(C)(C)C)C(=O)NC(COCc1ccccc1)C(=O)NC(Cc1ccccc1)C(=O)Oc1c(Cl)c(Cl)c(Cl)c(Cl)c1Cl (configuration not stated) (Boc-E(OBn)LS(Bn)F-X7; configuration not given here)
active: [1]; at 50.0 µM 80.5% | [2]; at 50.0 µM 84.8% | [3]; [8] 80% | [3]; at 50.0 µM 82.8% | [4]; at 50.0 µM 85.3% | [5]; [8] 84% | [5]; at 50.0 µM 78% | [6]; [8] 76% | [6]; at 50.0 µM 79.6%
inactive: [1]; [7] 39% | [1]; [8] 58% | [2]; [7] 36% | [2]; [8] 56% | [3]; [7] 38% | [4]; [7] 26% | [4]; [8] 53% | [5]; [7] 34% | [6]; [7] 42%

CC(C)C1=CC(=O)C(C)(C2C(O)CC3(C)C4CC=C5C(CCC(O)C5(C)C)C4(C)C(=O)CC23C)O1 (configuration not stated)
inactive: [1]; [7] 65% | [3]; [7] 64% | [3]; at 50.0 µM 68.8% | [4]; [7] 54% | [5]; at 50.0 µM 62.2% | [6]; at 50.0 µM 69.4%
active: [1]; [8] 80% | [1]; at 50.0 µM 73.2% | [2]; [7] 78% | [2]; [8] 87% | [2]; at 50.0 µM 74.5% | [3]; [8] 74% | [4]; [8] 83% | [4]; at 50.0 µM 75% | [5]; [7] 78% | [5]; [8] 86% | [6]; [7] 85% | [6]; [8] 89%

COC(=O)c1ccc(CSc2ccc(OC)cc2)cc1
inactive: [1]; [7] 16% | [2]; [7] -14% | [3]; [7] 8% | [4]; [7] 2% | [5]; [7] 1% | [6]; [7] -21%
active: [1]; [8] 84% | [1]; at 50.0 µM 88.5% | [2]; [8] 75% | [2]; at 50.0 µM 83.2% | [3]; [8] 92% | [3]; at 50.0 µM 88.3% | [4]; [8] 83% | [4]; at 50.0 µM 80.9% | [5]; [8] 80% | [5]; at 50.0 µM 85.2% | [6]; [8] 91% | [6]; at 50.0 µM 85.3%

O=c1cc(Cl)c(Cl)nn1-c1ccccc1
active: [1]; [8] 80% | [1]; at 50.0 µM 89.2% | [2]; [8] 75% | [3]; [8] 71% | [4]; at 50.0 µM 71.8% | [5]; [8] 84% | [6]; [8] 86%
inactive: [1]; [7] 9% | [2]; [7] 12% | [2]; at 50.0 µM 50.5% | [3]; [7] 7% | [3]; at 50.0 µM 40.3% | [4]; [7] 6% | [4]; [8] 60% | [5]; [7] 4% | [5]; at 50.0 µM 45.5% | [6]; [7] 2% | [6]; at 50.0 µM 41.2%
